Screening data: PubChem BioAssay, several laboratories
UBC9 SUMO inh = SUMOylation inhibition. P63279. HTRF SUMOylation assay, SAE1/SAE2 + UBC9, in vitro. inhibition, % at 35 µM. 290,000 tested, 0.36% active. AID 2006; in the data active = inhibition above about 50%, passing the limit was not always enough
GRIN3A LBD mod = modulates the human NR3A ligand-binding domain | NR3A LBD differential scanning fluorimetry, Tm shift; 0% = protein alone, 100% = glycine-bound protein | Tm shift relative to glycine control, % at 25 µM | 340,000 tested, 2.5% active;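 active = melting temperature shift of at least 10% of the positive control shift, at one fixed dose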
HGIII-sPLA2 inh = Inhibits HGIII-sPLA2 liposome hydrolysis, primary screen | Q9NZ20 | QFRET BODIPY PC-A2 liposome hydrolysis, fluorescence | inhibition, % at 12.2 µM | 370,000 tested, 0.56% active;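 active = inhibition above mean plus 3 SD of compounds lying within the high and low control bounds, cut at about 19% in these data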;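 also: 0% = median of test compound wells and 100% = no enzyme DMSO wells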
Target sequence (Q9NZ20 whole entry, looked up): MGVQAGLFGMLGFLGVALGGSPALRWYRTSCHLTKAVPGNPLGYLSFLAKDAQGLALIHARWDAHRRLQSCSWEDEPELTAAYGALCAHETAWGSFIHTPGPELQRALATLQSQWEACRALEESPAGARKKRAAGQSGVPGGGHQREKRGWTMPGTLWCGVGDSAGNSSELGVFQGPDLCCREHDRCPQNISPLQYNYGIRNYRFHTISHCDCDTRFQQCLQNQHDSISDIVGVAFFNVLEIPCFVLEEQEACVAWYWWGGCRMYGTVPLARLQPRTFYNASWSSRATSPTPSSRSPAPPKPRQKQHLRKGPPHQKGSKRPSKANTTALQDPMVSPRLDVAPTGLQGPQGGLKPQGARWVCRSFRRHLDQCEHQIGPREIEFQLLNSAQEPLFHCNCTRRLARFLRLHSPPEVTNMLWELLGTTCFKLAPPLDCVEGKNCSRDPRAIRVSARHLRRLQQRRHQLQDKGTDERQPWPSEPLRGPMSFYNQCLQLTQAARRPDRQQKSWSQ
UBC13 inh = blocks human UBC13 polyubiquitin chain formation; P61088; TR-FRET; inhibition, % at 20 µM; 330,000 tested, 0.47% active; AID 485273; in the data active = inhibition above about 45%, passing the limit was not always enough
Casp3 counter = counter-screen for UBC13 inhibitors: human caspase-3 inhibition; shares compounds with UBC13 inh; Recombinant caspase-3, Caspase-Glo 3/7 luminescence, 60 min; inhibition, % at 20 µM; 1,400 tested, 4% active; AID 488856;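 active = mean inhibition across replicates above about 26%, limit read from the data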;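 also: plate controls were DMSO with caspase-3 for no effect and DMSO wells lacking enzyme for full effect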
UBC13 confirm = confirmation of human UBC13 polyubiquitin inhibitors; inhibition, % at 10 µM; 1,400 tested, 68% active; shares compounds with UBC13 inh; UBC13 polyubiquitination, TR-FRET, biochemical; in the data active = inhibition above about 45%
Starred values were filed as active, the others as inactive; . = not tested or not shown. Only some compounds are listed: those with a hit (about 3.3% of all), similar ones and a draw of the others.

SMILES	UBC9 SUMO inh	GRIN3A LBD mod	HGIII-sPLA2 inh	UBC13 inh	others
CC(C)(C)NC(=S)N/N=C/c1cc(Br)c(O)c(Br)c1	16	-3	-20	-19
O=C(C1CCCN1S(=O)(=O)c1ccc(Br)s1)N1CCN(c2ccccc2)CC1 (stereo not given)	.	.	2	.
Cn1c(SCC(=O)NCC2CCCO2)ncc(C(=O)Nc2ccc(Cl)cc2)c1=O (stereo not given)	.	-2	-1	58*	Casp3 counter=98*;UBC13 confirm=69*
O=c1[nH]c(=O)n(Cc2ccco2)c2c1C(C(F)(F)F)(C(F)(F)F)N=C(CCc1ccccc1)N2	-10	2	-14	-9
O=C(Nc1ccccc1)N1CCN(c2nc(-c3ccccc3)ns2)CC1	6	0	-2	49*	Casp3 counter=-1;UBC13 confirm=63*
CC(C)Cn1c(=O)c(C(=O)Nc2ccccc2S(N)(=O)=O)c(O)c2ccccc21	10	-1	0	69*	Casp3 counter=-3;UBC13 confirm=2
COc1cc2sc(-c3ccc(S(C)(=O)=O)cc3)c(C(=O)NCc3ccc(C)o3)c2cc1OC	.	1	-3	46*	Casp3 counter=5;UBC13 confirm=42
CC(C)COCC(CN(Cc1ccccc1)c1ccccc1)N1CCCC1 (stereo not given)	-13	0	-2	49*	Casp3 counter=2;UBC13 confirm=40
C[C@H]1[C@@H](OC(=O)NCc2cccc(Cl)c2)CC[C@@]23CCCN2C(=O)CCC[C@@H]13	.	.	5	.
COc1ccc(S(=O)(=O)NCC(c2ccco2)N2CCc3ccccc32)cc1 (stereo not given)	.	-9	-13	-6
CCCCCCCCN1C(=O)[C@@H](CC(=O)N2CCCCC2)C[C@@]2(C(=O)OC)C1=C[C@H](COCc1ccccc1)O[C@@H]2C	.	.	-19	.
CCc1ccccc1OCC(=O)OCC(=O)Nc1cc(C)on1	.	0	4	48*	Casp3 counter=6;UBC13 confirm=16
COc1ccc(NC(=O)/C=C/c2ccc(OC(F)F)cc2)cn1	-20	3	-3	-10
CCCN(CC1CC1)C(=O)c1ccc(CNC(=O)c2cccc(Br)c2)cc1	.	.	-15	.
O=C1c2cccc3cccc(c23)N1Cc1cccc(F)c1	19	2	-6	76*	Casp3 counter=-2;UBC13 confirm=90*
COc1ccc(OCC(O)CN2CCC(CN3C(=O)c4cccc5cccc(c45)C3=O)CC2)cc1 (stereo not given)	.	-2	-14	30
CC1CC(C)CN(CCCNC(=O)c2cc3c(s2)-c2ccccc2OC3)C1 (stereo not given)	.	-4	-7	45*	Casp3 counter=-2;UBC13 confirm=55*
Cn1c(SCC(=O)NCc2ccc(F)cc2)ncc(C(=O)Nc2ccccc2)c1=O	.	0	5	60*	Casp3 counter=87*;UBC13 confirm=53*
COc1ccc(OC)c2sc(N(CCCN(C)C)C(=O)c3ccc(S(=O)(=O)N4CCc5ccccc5C4)cc3)nc12	.	.	.	100*	Casp3 counter=-2;UBC13 confirm=118*
Cc1cccc(N(C(=O)c2snc(C(N)=O)c2N)C(C(=O)NCC2CCCO2)c2c[nH]c3ccccc23)c1 (stereo not given)	-19	-1	-35	77*	Casp3 counter=4;UBC13 confirm=81*
CCc1c(C(=O)NNC(=S)NCc2ccccc2)csc1C	5	-3	19	-2
C#CCOCCOCCOCCNc1nc(N2CCN(C(=O)[C@H](CCCCN)n3cc([C@@H](N)CC(C)C)nn3)CC2)nc(N2CCN(C(=O)[C@H](CCCCN)n3cc([C@@H](N)CC(C)C)nn3)CC2)n1	7	3	.	77*	Casp3 counter=-3;UBC13 confirm=84*
COc1cccc(CNc2nc(-c3cccnc3)nc3ccccc23)c1	-23	-13	-12	53*	Casp3 counter=3;UBC13 confirm=42
COc1ccc(/C=C2\SC(=S)N(CCC(=O)Nc3cccc(O)c3)C2=O)cc1OC	20	2	0	-2
Cc1cc2oc3cc(NCCC4CCCN4C)ccc3c(=O)c2cc1C (stereo not given)	.	-10	-13	61*	Casp3 counter=21;UBC13 confirm=47*
SMILES	UBC9 SUMO inh	GRIN3A LBD mod	HGIII-sPLA2 inh	UBC13 inh	others
Cn1cncc1C#Cc1c(-c2ccc(S(C)(=O)=O)cc2)sc2ccccc12	.	-14	0	69*	Casp3 counter=-5;UBC13 confirm=50*
COC(=O)C12OCC34C(CC5C(C)=C(O)C(=O)CC5(C)C3C(O)C1O)OC(=O)C(OC(=O)C=C(C)C)C24 (stereo not given)	.	14*	-3	.
CC(C)C[C@@H]1COc2cc(Br)ccc2S(=O)(=O)N1Cc1cn(Cc2ccc(C(F)(F)F)cc2)nn1	.	.	1	.
Cc1ccc(N2C(=O)C3C4C=CC(CNC(=S)Nc5ccc(Cl)cc5)(O4)C3C2=O)cc1 (stereo not given)	-2	12*	-11	-7
CCCNC(=S)N1CCC(C(=O)c2ccc(Cl)cc2)CC1	4	1	17	-12
COc1cccc(-c2sc3ccccc3c2-c2ccc(OCCN3CCCC3)cc2)c1	.	-2	-1	84*	Casp3 counter=-4;UBC13 confirm=68*
O=S(=O)(c1ccc(Cl)cc1)N1CCN(Cc2ccncc2)CC1	-2	-1	-2	-6
CCN1CCN(CCCNC(=O)c2ccc(/C=C3/Sc4ccccc4N(Cc4ccccc4F)C3=O)cc2)CC1	1	-3	-15	46*	Casp3 counter=0;UBC13 confirm=54*
Cc1ccc(CN2C(C(=O)NC3CCCC3)CSCCS2(=O)=O)cc1 (stereo not given)	.	.	6	.
CCCCCCCCCCCCCCCC[n+]1ccc(C(N)=O)cc1	14	16*	-5	89*	Casp3 counter=-3;UBC13 confirm=99*
CCCCCCCCN1C(=O)[C@@H](CC(=O)NCCc2ccccc2OC)C[C@@]2(C(=O)OC)C1=C[C@H](C(C)C)O[C@@H]2C1CC1	.	.	-4	.
N#Cc1ccsc1NC(=O)C1CCN(C(=O)c2ccc(F)cc2)CC1	.	1	-3	59*	Casp3 counter=3;UBC13 confirm=41
O=C1c2cccc3cccc(c23)C(=O)N1Cc1cccnc1	12	0	0	65*	Casp3 counter=0;UBC13 confirm=83*
Cc1cc(N2CCN(C)CC2)nc2ccc(NC(=S)N3CCN(c4cccc(Cl)c4)CC3)cc12	11	1	-3	61*	Casp3 counter=0;UBC13 confirm=54*
COc1ccc(-c2nn(-c3ccccc3)cc2/C=N/N=C(N)N)cc1OC	7	-1	-7	51*	Casp3 counter=-5;UBC13 confirm=67*
O=C(c1ccc(OC2CCN(Cc3ccc(C(F)(F)F)cc3)CC2)cc1)N1CCCCC1	-13	0	1	-6
COc1ccc(S[C@]2(C(=O)N3CCN(c4ncccn4)CC3)CC(=O)N(c3ccc(OC)cc3)[C@@H]2c2ccc(OC)cc2)cc1	.	.	-10	.
S=C(Nc1ccccc1)Nc1nc2ccccc2n1CCOc1ccc(Cl)cc1	-79	-134	5	6
Cn1c(SCC(=O)NCc2ccc3c(c2)OCO3)ncc(C(=O)Nc2ccc(F)cc2)c1=O	.	1	8	50*	Casp3 counter=86*;UBC13 confirm=45
CN(C)CCCNC(=O)C(=O)NCC1OCCN1S(=O)(=O)c1cccs1 (stereo not given)	-2	-1	11	46*	Casp3 counter=4;UBC13 confirm=33
O=C(CCc1ccccc1)N[C@H]1/C(=N/O)CCC[C@]12C(=O)N(Cc1ccccc1)c1ccccc12	.	.	2	.
CCC[C@@H](CN1CCC[C@H]1CN1C(N)=NC[C@@H]1Cc1ccccc1)N1C[C@@H](Cc2ccccc2)N(CCc2ccc(Cl)c(Cl)c2)C1=N	.	-5	-2	75*	Casp3 counter=1;UBC13 confirm=77*
CCC[C@H]1[C@@H](NC(=O)c2ccc(Cl)c(C(F)(F)F)c2)CC[C@@]23CCCN2C(=O)CCC[C@@H]13	.	.	-7	.
O=C(Nc1ccc(O)cc1)c1ccc(NC(=O)C2CCCO2)cc1 (stereo not given)	-2	1	4	-3
COc1ccc(-c2cc3c(=O)n(CC(=O)NCCCN4CCC(Cc5ccccc5)CC4)ncn3n2)cc1	17	-3	-7	52*	Casp3 counter=2;UBC13 confirm=76*
CCC(C)(C)c1ccc(OCCCC[n+]2ccc(C)cc2)c(C(C)(C)CC)c1	19	-4	1	69*	Casp3 counter=-2;UBC13 confirm=99*
Cn1nc(N)c2c(-c3ccccc3)c(C#N)c(N)nc21	4	-7	-3	59*	Casp3 counter=1;UBC13 confirm=59*
